Assay results as given in PubChem BioAssay AID1159580 (chemical genetic matrix, 2015).
“And” between values parts separate entries of the source, which are not always exact repeats. Identical values can stand only once. About 2,000 (36%) of roughly 5,500 compounds were called active. About 18% were inconclusive and are not listed. Cut-off read from the data, not from the text of the source: active = normalized growth mostly below about 0.91 (no sharp cut-off); inconclusive = no clear call, values can overlap the other calls; inactive = mostly above about 0.92. The list shows a part of the results.

Assay: chemical genetic growth profiling, strain panel (AID 1159580);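 note: tested at 20 µM; growth read once vehicle control cultures reached saturation at 30 °C; 1 = growth at the plate median or of vehicle wells; lower values mean less growth of the strain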
Settings: S. cerevisiae deletion strains, growth OD

Measured: normalized growth

CCCc1nn(C)c2c(=O)[nH]c(-c3cc(S(=O)(=O)N4CCN(C)CC4)ccc3OCC)nc12
inactive: locus YAL013W, strain DEP1, hits give low values 1.02 | locus YAL021C, strain ccr4, hits give low values 0.991 | locus YAL026C, strain drs2, hits give low values 0.988 | locus YAL030W, strain snc1, hits give low values 0.997 | locus YBL061C, strain skt5, hits give low values 0.989 | locus YBR009C, strain hhf1, hits give low values 1 | locus YBR021W, strain FUR4, hits give low values 1.05 | locus YBR023C, strain chs3, hits give low values 0.988 | locus YBR171W, strain sec66, hits give low values 0.99 | locus YBR229C, strain ROT2, hits give low values 1.02 | locus YBR231C, strain swc5, hits give low values 0.988 | locus YBR279W, strain paf1, hits give low values 0.985 | locus YCL011C, strain gbp2, hits give low values 0.987 | locus YCL016C, strain dcc1, hits give low values 0.994 | locus YCL029C, strain bik1, hits give low values 0.993 | locus YCL061C, strain MRC1, hits give low values 0.981 | locus YCL069W, strain vba3, hits give low values 0.992 | locus YCR088W, strain abp1, hits give low values 0.983 | locus YDL005C, strain med2, hits give low values 0.987 | locus YDL035C, strain GPR1, hits give low values 1.03 | locus YDL040C, strain nat1, hits give low values 0.991 | locus YDL074C, strain BRE1, hits give low values 1.07 | locus YDL101C, strain DUN1, hits give low values 1.02 | locus YDL134C, strain PPH21, hits give low values 1.03 | locus YDL185W, strain tfp1, hits give low values 1 | locus YDL192W, strain arf1, hits give low values 0.989 | locus YDR001C, strain nth1, hits give low values 0.989 | locus YDR069C, strain doa4, hits give low values 0.991 | locus YDR101C, strain arx1, hits give low values 0.991 | locus YDR137W, strain rgp1, hits give low values 0.986 | locus YDR150W, strain NUM1, hits give low values 1.02 | locus YDR159W, strain sac3, hits give low values 1 | locus YDR162C, strain NBP2, hits give low values 1.01 | locus YDR195W, strain ref2 0.978 | locus YDR297W, strain sur2, hits give low values 0.991 | locus YDR318W, strain mcm21, hits give low values 1 | locus YDR334W, strain swr1, hits give low values 0.989 | locus YDR335W, strain msn5, hits give low values 0.993 | locus YDR388W, hits give low values 0.962 | locus YDR392W, strain spt3, hits give low values 0.989 | locus YDR502C, strain sam2, hits give low values 0.99 | locus YEL003W, strain gim4, hits give low values 0.995 | locus YEL037C, strain rad23, hits give low values 0.992 | locus YEL061C, strain CIN8 (second series), hits give low values 0.988 | locus YEL061C, strain CIN8, hits give low values 1.02 | locus YER015W, strain faa2, hits give low values 0.994 | locus YER016W, strain bim1, hits give low values 0.988 | locus YER110C, hits give low values 0.974 | locus YER111C, strain swi4, hits give low values 0.989 | locus YER155C, strain BEM2 (second series), hits give low values 0.987 | locus YER155C, strain BEM2, hits give low values 1.01 | locus YER167W, strain BCK2, hits give low values 1.03 | locus YFR010W, strain ubp6, hits give low values 0.98 | locus YGL078C, strain dbp3, hits give low values 0.985 | locus YGL086W, strain mad1, hits give low values 0.992 | locus YGL167C, strain pmr1, hits give low values 1 | locus YGL173C, strain kem1, hits give low values 0.983 | locus YGL227W, strain vid30, hits give low values 0.988 | locus YGL240W, strain doc1, hits give low values 1 | locus YGL248W, strain PDE1, hits give low values 1.02 | locus YGL253W, strain hxk2, hits give low values 0.995 | locus YGR078C, strain PAC10, hits give low values 1.04 | locus YGR135W, strain pre9, hits give low values 0.995 | locus YGR229C, strain SMI1, hits give low values 1.03 | locus YGR252W, strain gcn5, hits give low values 0.953 | locus YHR013C, strain ard1, hits give low values 0.956 | locus YHR027C, strain rpn1, hits give low values 0.992 | locus YHR030C, strain SLT2, hits give low values 1.02 and 1.03 | locus YHR079C, strain IRE1 (second series), hits give low values 0.991 | locus YHR079C, strain IRE1, hits give low values 1.05 | locus YHR094C, strain hxt1, hits give low values 0.995 | locus YHR129C, strain ARP1, hits give low values 1.02 | locus YHR142W, strain chs7, hits give low values 0.99 | locus YHR200W, strain rpn10, hits give low values 1 | locus YIL066C, strain RNR3, hits give low values 1.03 | locus YIL073C, strain SPO22, hits give low values 1.06 | locus YIL125W, strain kgd1, hits give low values 0.994 | locus YIR030C, strain dcg1, hits give low values 0.997 | locus YJL092W, strain hpr5, hits give low values 0.99 | locus YJL095W, strain BCK1 (second series), hits give low values 0.986 | locus YJL095W, strain BCK1, hits give low values 1.04 and 1.01 | locus YJL115W, strain asf1, hits give low values 0.993 | locus YJL129C, strain trk1, hits give low values 0.995 | locus YJL134W, strain LCB3, hits give low values 1.01 | locus YJL154C, strain vps35, hits give low values 0.988 | locus YJL164C, strain tpk1, hits give low values 0.999 | locus YJL166W, strain qcr8, hits give low values 0.991 | locus YJL168C, strain set2, hits give low values 0.995 | locus YJL187C, strain SWE1 (second series), hits give low values 1.02 | locus YJL187C, strain SWE1, hits give low values 0.991 | locus YJR043C, strain POL32, hits give low values 1.04 | locus YJR066W, strain TOR1, hits give low values 0.981
